From ChEMBL document CHEMBL2218924, “A broad activity screen in support of a chemogenomic map for kinase signalling research and drug discovery” (Biochem J, 2013)

Target: MAP kinase-activated protein kinase 3 (Homo sapiens) (UniProt Q16644)
Conditions: at 1 µM

Chain of MAP kinase-activated protein kinase 3 (Homo sapiens) (Q16644 whole entry, looked up): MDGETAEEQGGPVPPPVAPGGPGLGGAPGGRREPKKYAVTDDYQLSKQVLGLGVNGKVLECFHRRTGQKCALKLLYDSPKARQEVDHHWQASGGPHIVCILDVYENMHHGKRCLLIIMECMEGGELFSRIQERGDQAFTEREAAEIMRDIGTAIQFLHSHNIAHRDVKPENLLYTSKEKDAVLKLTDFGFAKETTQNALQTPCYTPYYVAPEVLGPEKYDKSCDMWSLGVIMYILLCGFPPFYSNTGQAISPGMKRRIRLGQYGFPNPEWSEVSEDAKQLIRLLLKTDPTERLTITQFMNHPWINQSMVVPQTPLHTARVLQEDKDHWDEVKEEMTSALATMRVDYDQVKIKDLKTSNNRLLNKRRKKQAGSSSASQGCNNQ

SMILES | residual activity [%]
Nc1ncnc2c1cnn2-c1ccccc1 | 95
C[C@@H](N)[C@H]1CC[C@H](C(=O)Nc2ccncc2)CC1 | 90
O=c1cc(N2CCOCC2)oc2c1ccc1ccccc12 | 127
O=C1C(Cl)=C(N2C(=O)CCC2=O)C(=O)c2ccccc21 | 101
O=C1NC(=O)C(c2cn(CCCn3ccnc3)c3ccccc23)=C1Nc1ccccc1 | 126
COc1ccc2c(c1)c(C1=C(c3c[nH]c4ccccc34)C(=O)NC1=O)cn2CCCN(C)C | 103
Cn1c2ccccc2c2c3c(c4c5ccccc5n(CCC#N)c4c21)CNC3=O | 131
N#C/C(=C1/Nc2ccccc2S1)c1ccnc(NCCc2cccnc2)n1 | 99
CO[C@H]1[C@@H](OC)C[C@H](C)[C@@H](OC)C2=CC(=O)C=C(NC(=O)/C(C)=C/C=C/[C@H](OC)[C@@H](OC(N)=O)/C(C)=C/[C@@H]1C)C2=O | 110
COc1ccc(OC)c2c(=S)c3ccccc3[nH]c12 | 100
COc1cc2c(cc1OC)-c1n[nH]c(Nc3cccc(F)c3)c1C2 | 99
COc1cc2nccc(Oc3ccc(NC(=S)NC(=O)c4ccccc4C)cc3)c2cc1OC | 101
CC(C)(C)n1nc(Cc2cccc3ccccc23)c2c(N)ncnc21 | 116
O=C1Nc2ccc(Cl)cc2/C1=C/c1cc(Cl)c(O)c(Cl)c1 | 92
CN[C@@H]1C[C@H]2O[C@@](C)([C@@H]1OC)n1c3ccccc3c3c4c(c5c6ccccc6n2c5c31)C(=O)NC4 | 101
Nc1nc(Nc2ccc(S(N)(=O)=O)cc2)nn1C(=O)c1c(F)cccc1F | 103
c1ccc(-c2cnc(Nc3ccc(OCCN4CCCC4)cc3)s2)cc1 | 118
Cc1ccc(NC2=CC(=O)c3sc(C)nc3C2=O)cc1 | 85

SMILES | residual activity [%]
NC(=O)Nc1sc(-c2ccc(F)cc2)cc1C(N)=O | 98
Nc1ccc2ncnc(NCCc3ccc(Oc4ccccc4)cc3)c2c1 | 117
O=C1NC(=O)c2c1c1c3ccccc3[nH]c1n1cncc21 | 86
N#CCCc1ccc2c(c1)-c1[nH]c3ccc([N+](=O)[O-])cc3c1CC(=O)N2 | 100
CCC(=O)Nc1ccc2ncnc(Nc3cccc(Br)c3)c2c1 | 89
COc1cc2ncnc(N3CCN(C(=O)Nc4ccc(Oc5ccccc5)cc4)CC3)c2cc1OC | 100
O=C1Nc2ccccc2/C1=C1/Nc2ccccc2/C1=N\OCCC(O)CO (stereo unspecified) | 106
Nc1n[nH]c2nnc(-c3c(-c4ccccc4)nn4ccccc34)cc12 | 99
Cn1nc2c3c(cccc31)C(=O)c1ccccc1-2 | 93
CO[C@H]1C[C@@H]2CC[C@@H](C)[C@@](O)(O2)C(=O)C(=O)N2CCCC[C@H]2C(=O)O[C@H]([C@H](C)C[C@@H]2CC[C@@H](O)[C@H](OC)C2)CC(=O)[C@H](C)/C=C(\C)[C@@H](O)[C@@H](OC)C(=O)[C@H](C)C[C@H](C)/C=C/C=C/C=C/1C | 103
O=c1cc(-c2cccc3c2Sc2ccccc2S3)oc(N2CCOCC2)c1 | 115
O=C(Nc1cccc(Nc2cc(Nc3cccc(C(F)(F)F)c3)ncn2)c1)C1CC1 | 90
CC#CC(=O)Nc1cc2c(Nc3ccc(F)c(Cl)c3)ncnc2cn1 | 104
NCCNc1ncc(C(N)=O)c(Nc2cccc(C(F)(F)F)c2)n1 | 106
N#C/C(=C(\N)Sc1ccc(N)cc1)c1ccccc1C(F)(F)F | 98
O=C(CCCc1ccc(-c2ccccc2F)cc1)Nc1ccc(O)cc1 | 100
O=C1NC(=O)/C(=C/c2ccc3c(c2)OC(F)(F)O3)S1 | 95
CCOc1cc2ncnc(Nc3cccc(Br)c3)c2cc1OCC | 106
